The values that follow come from PubChem BioAssay (NCATS).

Assay [1] can be described thus: Quantitative High-Throughput drug screen in 47 multiple myeloma cell lines against the NCATS MIPE library collection: OCIMY7_PLB cell viability assay (AID 1918987). Note: nearly all actives have a fitted effect of over 65% in size. Note: potency is the fitted concentration of half-maximal effect. Put shortly: (§1)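 MIPE 4.0 approved/investigational drugs; 500 cells/well; 48 h 37 °C humidified 5% CO2; CTG luminescence readout; DMSO = 100%, media = 0% viability.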
Assay [2] is described as follows: Quantitative High-Throughput drug screen in 47 multiple myeloma cell lines against the NCATS MIPE library collection: OCIMY5_PLB cell viability assay (AID 1918988). Note: nearly all actives have a fitted effect of over 65% in size. Note: potency is the fitted concentration of half-maximal effect. Put shortly: as §1
The nature of assay [3]: Quantitative High-Throughput drug screen in 47 multiple myeloma cell lines against the NCATS MIPE library collection: OPM1_PLB cell viability assay (AID 1918989). Note: nearly all actives have a fitted effect of over 40% in size. Note: potency is the fitted concentration of half-maximal effect. Put shortly: as §1
Assay [4] is described as follows: Quantitative High-Throughput drug screen in 47 multiple myeloma cell lines against the NCATS MIPE library collection: XG6_PLB cell viability assay (AID 1919865). Note: nearly all actives have a fitted effect of over 40% in size. Note: potency is the fitted concentration of half-maximal effect. Put shortly:
as §1

Assay [5] can be described thus: Quantitative High-Throughput drug screen in 47 multiple myeloma cell lines against the NCATS MIPE library collection: VP6_DJ cell viability assay (AID 1919867). Note: potency is the fitted concentration of half-maximal effect; nearly all actives have a fitted effect of over 40% in size. Put shortly: as §1
Assay [6] is described as follows: Quantitative High-Throughput drug screen in 47 multiple myeloma cell lines against the NCATS MIPE library collection: UTMC2_PLB cell viability assay (AID 1919868). Note: potency is the fitted concentration of half-maximal effect; nearly all actives have a fitted effect of over 55% in size. The note with it: CellTiter-Glo ATP luminescence, 48 h; viability (% of DMSO control): at 45.8 µM (top of the series) unless noted. Put shortly:
as §1
A general note: Cellular ATP, detected with luciferase, serves as a proxy for viable cell number.

The nature of assay [7]: Quantitative High-Throughput drug screen in 47 multiple myeloma cell lines against the NCATS MIPE library collection: PE2_PLB cell viability assay (AID 1919869). Note: potency is the fitted concentration of half-maximal effect; nearly all actives have a fitted effect of over 35% in size. Put shortly:
as §1

Assay [8] is described as follows: Quantitative High-Throughput drug screen in 47 multiple myeloma cell lines against the NCATS MIPE library collection: PCM6_Riken cell viability assay (AID 1919870). Note: potency is the fitted concentration of half-maximal effect; nearly all actives have a fitted effect of over 30% in size. Put shortly:
as §1

A short description of assay [9]: Quantitative High-Throughput drug screen in 47 multiple myeloma cell lines against the NCATS MIPE library collection: RPMI8226_ATCC cell viability assay (AID 1919871). Note: nearly all actives have a fitted effect of over 30% in size. Note: potency is the fitted concentration of half-maximal effect. Put shortly:
as §1

A short description of assay [10]: Quantitative High-Throughput drug screen in 47 multiple myeloma cell lines against the NCATS MIPE library collection: OPM2_DSMZ cell viability assay (AID 1919872). Note: nearly all actives have a fitted effect of over 30% in size. Note: potency is the fitted concentration of half-maximal effect. Put shortly: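 Primary qHTS used for cherry-picking: cells at 500/well, library compounds for 48 h (37C, 5% CO2), luminescent ATP assay.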
Assay [11] is described as follows: Quantitative High-Throughput drug screen in 47 multiple myeloma cell lines against the NCATS MIPE library collection: KMS11_JCRBsus cell viability assay (AID 1919873). Note: nearly all actives have a fitted effect of over 50% in size. Note: potency is the fitted concentration of half-maximal effect. Put shortly:
as §1

Assay [12] can be described thus: qHTS drug screen for cell cycle checkpoint inhibitors in PARPi-resistant BRCA-mutant ovarian cancer cell lines. (AID 1963452; calls by dose curve). The conditions noted are these: PEO1/OlaR viability, CellTiter-Glo luminescence, 96 h, stronger effect = lower value. Put shortly:
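PEO1, PEO4 and PEO1/OlaR ovarian cancer cells, 600 per well, exposed 96 h at 37C to a dilution series. Viability read by CellTiter-Glo luminescence, normalized to DMSO and empty wells; activity summarized as Z-AUC.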
For orientation: In qHTS, concentration-response curves come from the screen itself.

Assay [13] is described as follows: Quantitative High-Throughput drug screen in 47 multiple myeloma cell lines against the NCATS MIPE library collection: U266_ATCC cell viability assay (AID 1919864).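 For viability (% of DMSO control): 0% = media-only wells without cells and 100% = DMSO-only wells.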 Note: nearly all actives have a fitted effect of over 35% in size. Note: potency is the fitted concentration of half-maximal effect. Put shortly:
as §1

Assay [14] in a line: Quantitative High-Throughput drug screen in 47 multiple myeloma cell lines against the NCATS MIPE library collection: XG1_PLB cell viability assay (AID 1919866). Note: nearly all actives have a fitted effect of over 35% in size. Note: potency is the fitted concentration of half-maximal effect. Put shortly:
as §1

A short description of assay [15]: Quantitative High-Throughput drug screen in 47 multiple myeloma cell lines against the NCATS MIPE library collection: KMS28BM_JCRB cell viability assay (AID 1919874). Note: nearly all actives have a fitted effect of over 35% in size. Note: potency is the fitted concentration of half-maximal effect. Put shortly:
as §1

Assay [16] is described as follows: qHTS for identification of novel therapeutic agents for treatment of microphthalmiaassociated transcription factor (MiT) renal cell carcinoma (RCC) (AID 1963991). The conditions noted are these: CellTiter-Glo, 48 h, stronger effect = lower value. Put shortly: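 Curves over 11 concentrations were fitted to CellTiter-Glo luminescence, scaled between empty wells (0%) and DMSO (100%) viability. Cells were UOK109, UOK124 and UOK145 TFE3-fusion RCC lines at 500/well, exposed 48 hours at 37 C.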

[17] abbreviates: measured here: PEO1 parental Z-AUC.

SMILES strings stand for the structures. Records with an inconclusive call do not appear. Active and inactive are the calls of the source. Unless noted, calls come from the whole dose curve; as a rule, active = well fitted cell-killing curve with a large enough effect; inconclusive = small, poorly fitted or top-dose-only effect, or effect the other way; inactive = no such curve, though single readings can be large or run the other way.

Turning to `COc1cc(Nc2ncc(F)c(Nc3ccc4c(n3)N(COP(=O)(O)O)C(=O)C(C)(C)O4)n2)cc(OC)c1OC`, the Potency in assay [1] is 1.87 µM (active); in assay [2], 26.4 µM (active); in assay [3] it was 1.87 µM (active); in assay [4], 1.48 µM (active); in assay [5], 1.48 µM (active); in assay [6], 5.26 µM (active). Moreover, the Potency in assay [7] is 1.18 µM (active); in assay [8], 9.35 µM (active); in assay [9], 20.9 µM (active); in assay [10], 18.7 µM (active); in [11], 2.96 µM (active). Also, the Z-AUC was 0.561 (inactive) in assay [12], 0.402 in assay [12] (setting [17]) and 0.538 in assay [12] (measured here: PEO4 Z-AUC).

Turning to `CC(=O)Nc1nc(C)c(-c2ccc(Cl)c(S(=O)(=O)NCCO)c2)s1`, the Potency was 0.105 µM (active) in [1]; 9.35 µM (active) in [2]; 2.96 µM (active) in assay [3]; 6.62 µM (active) in [13]; 2.09 µM (active) in assay [4]; 1.66 µM (active) in [14]. Moreover, the Potency in assay [5] is 2.64 µM (active); in assay [6], 0.526 µM (active); in [7], 4.69 µM (active); in assay [9], 16.6 µM (active); in assay [10] it was 14.8 µM (active); in assay [11] it was 5.26 µM (active). Further, the Potency in assay [15] is 18.7 µM (active). Besides, the Z-AUC in [12] was -1.67 (inactive); in [12] (setting [17]) it was -0.921; in assay [12] (measured here: PEO4 Z-AUC), -1.08.

Turning to `C[C@]1(CO)CN(c2cc(C(=O)Nc3ccc4c(c3)-c3c(c(C(N)=O)nn3-c3ccc(F)cc3)CC4)c(Cl)cn2)C[C@@]1(C)CO`, the Potency in [1] was 1.87 µM (active); in assay [2], 8.33 µM (active); in [3] it was 3.72 µM (active); in assay [13], 18.7 µM (active); in assay [14], 14.8 µM (active); in assay [5] it was 16.6 µM (active). Further, the Potency was 11.8 µM (active) in [6]; 11.8 µM (active) in assay [7]; 16.6 µM (active) in assay [8]; 2.96 µM (active) in assay [9]; 3.72 µM (active) in assay [11].

As to `C[C@@H]1CN(CC(=O)Nc2ccc3c(c2)Cc2cccc(-c4cc(=O)cc(N5CCOCC5)o4)c2S3)C[C@H](C)O1`, the Potency in [1] is 1.32 µM (active); in assay [2], 20.9 µM (active); in assay [3], 16.6 µM (active); in assay [4], 9.35 µM (active); in assay [14], 5.9 µM (active); in assay [5] it was 16.6 µM (active). The Potency in assay [6] is 6.62 µM (active); in assay [7], 13.2 µM (active); in assay [8], 9.35 µM (active); in assay [11], 16.6 µM (active). Moreover, the Z-AUC in assay [12] is 0.729 (inactive); in assay [12] (setting [17]), 0.761; in assay [12] (measured here: PEO4 Z-AUC), 0.901.

In the case of `Cn1c(CNc2ccc(C(=N)N)cc2)nc2cc(C(=O)N(CCC(=O)O)c3ccccn3)ccc21`, the Potency result in [1], in assay [2], in assay [3], in assay [13], in assay [4] and in assay [14] was “inactive” throughout. Further, the Potency entry in [9], in assay [10], in assay [11] and in [15] was “inactive” each time. In addition, the Z-AUC was 3.54 (inactive) in assay [12], 3.55 in assay [12] (setting [17]) and 3.92 in [12] (measured here: PEO4 Z-AUC). For the same compound, the z-score in assay [16] (TFE3-RCC UOK109 viability, measured here: UOK109 Z-AUC) was 1.13; in [16] (TFE3-RCC viability, measured here: UOK124 Z-AUC), 1.05; in assay [16] (TFE3-RCC viability, measured here: UOK145 Z-AUC) it was 1.25.
